Laboratory results from PubChem BioAssay (EPA / NIEHS).
Inconclusive results are not listed. Activity calls are given as the source filed them. The calls were made as follows: active = hit-call score of the fitted dose curve at least 0.9, where 1 is the maximum; inconclusive = response in the unintended direction; inactive = score below 0.9.

Tests used:
[1] = TOX21_p53_BLA_p5_viability: Viability Assessment in the Tox21 HCT-116 p53 Agonism Beta-lactamase Assay, Phase 5 (AID 2283600)
Method in brief: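 HCT-116 p53 beta-lactamase reporter cells, 4000/well, were exposed to compound (pin transfer, 217-fold dilution) for 16 hours at 37C. Cellular ATP was read by CellTiter-Glo luminescence after 30 min at room temperature.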

[2] = target: Cellular tumor antigen p53 (Homo sapiens) (UniProt P04637); assay: TOX21_p53_BLA_p4_ratio: Tox21 HCT-116 p53 Agonism Beta-lactamase Assay, Ratio, Phase 4 (AID 2283601)
Method in brief: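 HCT-116 p53 beta-lactamase reporter cells (4000/well) preincubated 5 h, then compound (217-fold dilution of DMSO stock) for 16 h at 37C. CCF4-AM substrate added 2 h at room temperature; 460/530 nm emission ratio fitted upward versus DMSO.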

[3] = target: Cellular tumor antigen p53 (Homo sapiens) (UniProt P04637); assay: TOX21_p53_BLA_p5_ratio: Tox21 HCT-116 p53 Agonism Beta-lactamase Assay, Ratio, Phase 5 (AID 2283599)
Method in brief: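 HCT-116 p53-bla cells (4000/well) plated 5 h, dosed with compound (217-fold DMSO dilution) for 16 h at 37 C; CCF4-AM substrate 2 h at room temperature. Activity is the 460/530 nm emission ratio (405 nm excitation), fitted in gain-of-signal direction versus DMSO.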

[4] = test system: Thyroperoxidase (TPO), gene 54314; assay: CCTE_Simmons_AUR_rTPO: CCTE's Amplex UltraRed Assay for Thyroperoxidase (TPO) Inhibition, Simmons Lab (AID 2283662);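 as to AC50: potency for loss of signal meaning inhibition of peroxidase activity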
Method in brief: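 Rat thyroid microsomes (5 ug protein) with 25 uM Amplex UltraRed and 300 uM H2O2 in 200 mM phosphate buffer, 30 min at 37C in dark; fluorescence 544/590 nm. Eight concentrations, 5 nM–87.5 uM final, 0.5% DMSO, triplicate biological replicates.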

[5] = CCTE_Simmons_CellTiterGLO_HEK293T: Viability Assessment in CCTE's Assays for Thyroperoxidase (TPO) Inhibition, Simmons Lab (AID 2283665)
Method in brief: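 HEK293T cells in DMEM with 1% FBS were dosed with 8 concentrations (5 nM–87.5 uM final, 0.5% DMSO) for 24 hr at 37C; ATP content was read by CellTiter-Glo luminescence, loss-of-signal versus DMSO, three biological replicates.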

[6] = target: Luciferin 4-monooxygenase (Photinus pyralis) (UniProt P08659); assay: CCTE_Simmons_QuantiLum_inhib_2: CCTE's Firefly Luciferase Inhibition Assay, Simmons Lab (AID 2283767)
Method in brief: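 Recombinant firefly luciferase (5 ng/well, 200 mM potassium phosphate with 1 mg/ml BSA) was exposed to 8 concentrations from 5 nM to 87.5 uM (final, 0.5% DMSO) for 30 min at 37C in the dark. Loss of luminescence versus DMSO was read after injecting D-luciferin/ATP-analogue reagent.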

Sequence of Cellular tumor antigen p53 (Homo sapiens) (P04637 whole entry, looked up): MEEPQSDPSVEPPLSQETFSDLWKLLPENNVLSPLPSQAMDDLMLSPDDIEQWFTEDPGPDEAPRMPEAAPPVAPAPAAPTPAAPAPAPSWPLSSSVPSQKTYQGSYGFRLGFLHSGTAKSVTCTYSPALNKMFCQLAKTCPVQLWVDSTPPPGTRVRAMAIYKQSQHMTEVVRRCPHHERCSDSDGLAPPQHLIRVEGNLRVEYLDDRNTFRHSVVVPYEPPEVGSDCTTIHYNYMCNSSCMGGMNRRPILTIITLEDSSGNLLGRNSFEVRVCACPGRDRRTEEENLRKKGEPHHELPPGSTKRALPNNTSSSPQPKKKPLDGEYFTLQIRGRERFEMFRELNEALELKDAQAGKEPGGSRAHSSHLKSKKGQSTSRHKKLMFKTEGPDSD
Sequence of Luciferin 4-monooxygenase (Photinus pyralis) (P08659 whole entry, looked up): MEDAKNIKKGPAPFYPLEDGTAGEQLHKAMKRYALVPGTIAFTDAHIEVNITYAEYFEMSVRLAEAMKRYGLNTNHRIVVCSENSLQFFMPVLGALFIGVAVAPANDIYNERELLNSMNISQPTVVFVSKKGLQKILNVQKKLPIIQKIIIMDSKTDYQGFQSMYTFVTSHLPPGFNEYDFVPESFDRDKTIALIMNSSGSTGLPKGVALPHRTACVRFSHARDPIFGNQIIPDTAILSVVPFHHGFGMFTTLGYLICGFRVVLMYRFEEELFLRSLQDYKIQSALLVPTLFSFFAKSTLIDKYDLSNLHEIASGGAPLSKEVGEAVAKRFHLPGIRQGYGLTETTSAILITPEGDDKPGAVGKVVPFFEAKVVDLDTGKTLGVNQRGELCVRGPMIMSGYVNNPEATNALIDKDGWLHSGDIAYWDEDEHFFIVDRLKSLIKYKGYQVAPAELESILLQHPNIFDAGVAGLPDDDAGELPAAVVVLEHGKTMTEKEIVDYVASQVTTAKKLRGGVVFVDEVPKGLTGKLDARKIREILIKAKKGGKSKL

CC(C)NCC(O)COc1ccc(CCOCC2CC2)cc1 (stereo not drawn)
outcome [1]: inactive
outcome [2]: inactive

O=Cc1ccc(C(=O)O)cc1
outcome [1]: inactive
outcome [2]: inactive

FC(F)(F)c1ccccc1
outcome [3]: inactive
outcome [1]: inactive
outcome [2]: inactive

CCN(CC)CCn1c(=O)c(Cc2ccc(OC)cc2)nc2ccccc21
outcome [1]: inactive

Cc1ccnc(NS(=O)(=O)c2ccc(N)cc2)n1
outcome [3]: inactive
outcome [2]: inactive

Nc1ccc(S(=O)(=O)NC(=O)c2ccccc2)cc1
outcome [3]: inactive
outcome [2]: inactive

O=CC1CC=CCC1 (stereo not drawn)
outcome [1]: inactive
outcome [2]: inactive

Cc1ccc(C)cc1
outcome [1]: inactive

Cc1cc(N)no1
outcome [1]: inactive

CCCCCCCCCCCCCC=O
outcome [3]: inactive
outcome [1]: inactive

CCCCOCCOC(=O)CCCCCCCCC(=O)OCCOCCCC
outcome [1]: inactive
outcome [2]: inactive

CC(=O)OC(C)OC(C)=O
outcome [1]: inactive
outcome [2]: inactive

CNCCC(Oc1ccccc1OC)c1ccccc1 (stereo not drawn)
outcome [1]: inactive
outcome [2]: inactive

CCC1NC(=O)c2cc(S(N)(=O)=O)c(Cl)cc2N1 (stereo not drawn)
outcome [3]: inactive
outcome [1]: inactive
outcome [2]: inactive

Nc1ccc(S(=O)(=O)Nc2ccccc2)cc1
outcome [3]: inactive
outcome [2]: inactive

CCCC(=O)Nc1ncnc2c1ncn2[C@@H]1O[C@@H]2COP(=O)(O)O[C@H]2[C@H]1OC(=O)CCC
outcome [3]: inactive
outcome [1]: inactive
outcome [2]: inactive

CCOC(=O)Nc1ccc2c(c1)N(C(=O)CCN1CCOCC1)c1ccccc1S2
outcome [3]: inactive
outcome [1]: inactive

CCC(C=O)CC
outcome [3]: inactive
outcome [2]: inactive

CN[C@H]1CCc2cc(OC)c(OC)c(OC)c2-c2ccc(OC)c(=O)cc21
outcome [3]: inactive
outcome [2]: inactive

CC(C)CCOC(=O)C=Cc1ccccc1
outcome [3]: inactive
outcome [1]: inactive

Cn1nnnc1SCC1=C(C(=O)O)N2C(=O)[C@@H](NC(=O)[C@H](OC=O)c3ccccc3)[C@H]2SC1
outcome [1]: inactive

c1ccc2c(CCC3CCNCC3)c[nH]c2c1
outcome [3]: inactive
outcome [1]: inactive
outcome [2]: inactive

Cc1ccco1
outcome [3]: inactive
outcome [2]: inactive

CO[C@@]1(NC(=O)CSC[C@@H](N)C(=O)O)C(=O)N2C(C(=O)O)=C(CSc3nnnn3C)CS[C@@H]21
outcome [3]: inactive
outcome [1]: inactive

Nc1ccc(C(=O)O)c(O)c1
outcome [3]: inactive
outcome [2]: inactive

CCOC(=O)/C=C/C(=O)OCC
outcome [1]: inactive
outcome [2]: inactive

Cc1ccc2cccnc2c1
outcome [3]: inactive
outcome [1]: inactive
outcome [2]: inactive

CC1COc2c(N3CCN(C)CC3)c(F)cc3c(=O)c(C(=O)O)cn1c23 (stereo not drawn)
outcome [3]: inactive
outcome [2]: inactive

Cc1ccccc1N=Nc1ccc(N=Nc2c(O)ccc3ccccc23)c(C)c1
outcome [1]: inactive

OCc1ncccc1O
outcome [4]: inactive
outcome [5]: inactive
outcome [6]: inactive

O=[N+]([O-])c1ccc2[nH]c(=S)[nH]c2c1
AC50 [4]: 0.315 µM (active)
outcome [6]: inactive
